# Results as given in PubChem BioAssay (EPA / NIEHS).
# Activity calls are given as the source filed them. How the source made its calls: active means hit-call score of the fitted dose curve at least 0.9, where 1 is the maximum; inactive means score below 0.9.
# Assay: ATG_GLI_CIS: Attagene CIS-FACTORIAL HepG2 Assay for human Zinc Finger Protein GLI1 (AID 2282945)
# Conditions: HepG2, Attagene cis-factorial reporter mRNA, GLI element; actives raise or lower the signal
# Procedure: ATG_CIS is a cell-based, multiplexed-readout assay that uses HepG2, a human liver cell line, with measurements taken at 24 hours after chemical dosing in a 24-well plate.ATG_GLI_CIS is one of 52 assay component(s) measured or calculated from the ATG_CIS assay. It is designed to make measurements of mRNA induction, a form of inducible reporter, as detected with fluorescence intensity signals by Reverse transcription polymerase chain reaction (RT-PCR) and Capillary electrophoresis technology.Data from the assay component ATG_GLI_CIS was analyzed into 1 assay endpoint. This assay endpoint, ATG_GLI_CIS, was analyzed with bidirectional fitting relative to DMSO as the negative control and baseline of activity. Using a type of inducible reporter, measures of mRNA for gain or loss-of-signal activity can be used to understand the reporter gene at the transcription factor-level as they relate to the gene GLI1. Furthermore, this assay endpoint can be referred to as a primary readout, because this assay has produced multiple assay endpoints where this one serves a reporter gene function. To generalize the intended target to other relatable targets, this assay endpoint is annotated to the dna binding intended target family, where the subfamily is zinc finger.
# Human liver HepG2 cells are transiently transfected with multiple reporter transcription units (MRTUs) in 6-well plates using FuGene 6 reagent (Roche; 3 ml FuGene/1 mg DNA). The MRTU constructs are regulated by a cis-regulating element (promoter). […] A major difference between the CIS and TRANS system is that in CIS activities of endogenous TFs are measured, whereas the TRANS assay evaluates changes in activities of exogenous, chimeric NR-Gal4 proteins. […] At the end of 24 hour incubation, total RNA was isolated using TriZol reagent (Invitrogen). The isolated RNA is then reverse-transcribed using oligo(dT) primer and Mo-MLV reverse transcriptase (Invitrogen) with DNAse I (Ambion) treatment for 30 min. The one-tenth of the produced cDNA was amplified by PCR using Taq DNA polymerase (Invitrogen) and two reporter sequence-specific primers. The PCR products were fluorescently labeled by primer extension with 6-arboxyfluorescein (6-FAM) 5'-labeled reporter sequence-specific primer (2 min at 95 C, 20 s at 68 C and 10 min at 72 C) and these products were digested with 5U of HpaI (New England Biolabs) for 2h at 37 C. The fragments were purified using Qiaquick PCR columns (Qiagen), analyzed on an ABI 3130xL genetic analyzer (Applied Biosystems) with peak positions identified by using a set of X-rhodamine (ROX)-labeled MapMarker1000 molecular weight standards (BioVentures). The raw capillary electrophoresis data was processed using Attagraph software (Attagene).
Structure (SMILES),AC50,outcome
CCCCCCCCn1sc(Cl)c(Cl)c1=O,11.1 µM (active),–
CCC/C=C/CO,–,inactive
OCCCC(F)(F)C(F)(F)C(F)(F)C(F)(F)C(F)(F)C(F)(F)C(F)(F)C(F)(F)F,–,inactive
NC(=O)C(F)(F)C(F)(F)C(F)(F)F,–,inactive
CC1=CCC(=O)O1,–,inactive
O=C1C=CC(=O)N1c1ccc(Cc2ccc(N3C(=O)C=CC3=O)cc2)cc1,–,inactive
Cc1ccc(S(=O)(=O)C(I)I)cc1,6.16 µM (active),–
CCCCOC(=O)C(C)O (stereo not given),–,inactive
O=C(O)C(F)(F)OC(F)(F)C(F)(F)OC(F)(F)C(F)(F)OC(F)(F)F,–,inactive
Cc1ccc2c(c1)OCC(=O)CO2,–,inactive
CC(C)(C)c1cc(CCC(=O)NCCCCCCNC(=O)CCc2cc(C(C)(C)C)c(O)c(C(C)(C)C)c2)cc(C(C)(C)C)c1O,–,inactive
OCC1CCCO1 (stereo not given),–,inactive
CCN=c1cc2oc3cc(NCC)c(C)cc3c(-c3ccccc3C(=O)OCC)c-2cc1C,16.3 µM (active),–
CCc1cccc(C)c1N(C(=O)C(=O)O)C(C)COC (stereo not given),–,inactive
C=CC(=O)OCC(F)(F)C(F)(F)C(F)(F)C(F)(F)C(F)(F)C(F)(F)C(F)(F)C(F)F,–,inactive
C[Si](C)O[Si](C)C,–,inactive
CSc1ccc(O)cc1C,–,inactive
CCOC(=O)CCC(C)=O,–,inactive
CCOC(OCC)OCC,–,inactive
O=C1c2c(O)ccc(Nc3ccc(CCO)cc3)c2C(=O)c2c([N+](=O)[O-])ccc(O)c21,–,inactive

Structure (SMILES),AC50,outcome
Brc1nc2ccccc2s1,–,inactive
CN(C)C(C)(C)CO,–,inactive
CCN(CC)c1ccc(N=Nc2ccccc2)cc1,–,inactive
FC(F)(F)C(F)(F)C(F)(F)CC1CO1 (stereo not given),–,inactive
CCOC(=O)CC(=O)C(F)(F)C(F)(F)F,–,inactive
COCCC(=O)OC,–,inactive
C=C(C)CCCC,–,inactive
CC(C)Nc1ccc(NC(C)C)c2c1C(=O)c1ccccc1C2=O,–,inactive
O=C(O)CCC(F)(F)C(F)(F)C(F)(F)C(F)(F)C(F)(F)C(F)(F)C(F)(F)F,–,inactive
C[Si](Cl)(Cl)CCC(F)(F)C(F)(F)C(F)(F)C(F)(F)C(F)(F)C(F)(F)F,–,inactive
CCCCCCCC/C=C\CCCCCCCC(=O)N(C)CC(=O)O,–,inactive
CC(C)C(=O)OCc1ccccc1,–,inactive
OCC(O)CC(F)(F)C(F)(F)C(F)(F)C(F)(F)F (stereo not given),–,inactive
Brc1ccccn1,–,inactive
O=C(c1ccccc1)c1ccc(O)cc1O,–,inactive
OCCCCl,–,inactive
Oc1ccc(C2(c3ccc(O)c(C4CCCCC4)c3)CCCCC2)cc1C1CCCCC1,–,inactive
CC(C)OC(=O)COc1ccc(Cl)cc1Cl,–,inactive
O=C1C=CC(=O)N1c1ccccc1,–,inactive
NC(O)(C(F)(F)F)C(F)(F)F,–,inactive
